The source of these data is PubChem BioAssay AID463173 (ICCB-Longwood Screening Facility, Harvard Medical School, 2010).

Molecules are shown by their SMILES. The whole screen tested about 52,000 compounds, of which about 4,300 (8.3%) were called active. Cut-off read from the data, not from the text of the source: active = survival mostly below about 52% (no sharp cut-off); inactive = mostly above about 56%. The entries come from a sample that favours actives as a whole.

In the assay the test system is DeltatarO mutant. The experiment in a line: growth inhibition of S. aureus wild type versus tarO mutant, primary screen, teichoic acid synthesis inhibitors, RN4220, OD600 (AID 463173). As to conditions: OD600, 18 h, hits give low values, screened at 18.75 µg/mL (by protocol).
Take `COc1ccc(NC(=O)c2nc(S(=O)(=O)Cc3ccc(C)cc3)ncc2Cl)cc1`: the survival is 32% (active).
The same measure for `CCc1ccccc1NC(=O)c1nc(-c2ccncc2)no1`: 46% (inactive); for `CC(C)(C)OC(=O)N1CCC(c2nnc(SCc3cccc(Cl)c3)o2)CC1`: 1% (active); for `CCOCCCn1c(SCC(=O)Nc2cc(C)ccc2C)nc2c(oc3ccccc32)c1=O`: 90% (inactive).
The figure for `CCc1ccccc1N(C)C(=O)c1cn(CC(C)C)c(=O)c2cc(OC)c(OC)cc12` is 73% (inactive); for `COc1ccc(-c2cc3ccc(O)c(CN4CCCC(C)C4)c3oc2=O)cc1` (configuration not stated) it is 79% (inactive).
The figure for `CCOc1ccc(CCNCc2c(C(=O)O)c(C)n(Cc3ccccc3F)c2C)cc1` is 82% (inactive).
With `COc1ccc(C2CC(=O)Nc3c2c(=O)[nH]c2nc4ccccc4n32)cc1OC` (configuration not stated), the survival is 133% (inactive).
In the case of `COc1cc(/C=C(\C#N)c2nc3ccccc3[nH]2)ccc1OCc1ccccc1F`, the survival is 50% (inactive).
For the molecule `Cc1cccc(NC(=O)c2cc(S(=O)(=O)N3CCCCCC3)cn2C)c1C`, the survival is 67% (inactive).
In the case of `COc1ccccc1NC(=O)CSc1nc2nccnc2c(=O)n1CCc1c[nH]c2ccccc12`, the survival was 38% (active).
The figure for `Cc1ccc(NC(=O)c2cc3c(Cl)nc4ccc(C)cc4c3s2)c(Cl)c1` is 68% (inactive); for `Cc1oc2ncn(CC(C)C)c(=O)c2c1C(=O)NCCCN(Cc1ccccc1)C(C)C` it is 117% (inactive); for `COc1cc2ccccc2cc1C(=O)Nc1cccc(-c2nc3cc(C)ccc3o2)c1C` it is 55% (inactive).
The figure for `COC(=O)c1ccccc1NC(=O)CN(c1ccc(Cl)cc1)S(=O)(=O)c1ccc(OC)cc1` is 72% (inactive).
On to `Cc1cc(C)cc(NC(=O)c2cc3c(=O)n(Cc4ccco4)ccc3nc2C)c1`, for which the survival was 73% (inactive).
The figure for `CCOC(=O)c1cc(S(=O)(=O)NCc2ccccc2)[nH]n1` is 124% (inactive); for `Cc1ccc(S(=O)(=O)CCSc2nc(C)cc(C)c2C#N)cc1` it is 53% (inactive).
The figure for `CCN1C(=O)C(O)(c2c(C)[nH]c3ccccc23)c2ccccc21` (configuration not stated) is 54% (inactive); for `COc1cc(C(=O)N2CCC(c3ccncc3)CC2)cc(OC)c1OC` it is 88% (inactive); for `CCOc1ccc(NC(=O)N(C(C)C)C2CCN(C(C)=O)CC2)cc1` it is 76% (inactive).
The same measure for `O=C(COCc1cc(-c2ccco2)on1)Nc1cccc(O)c1`: 78% (inactive); for `CC(=O)c1cccc(NC(=O)c2nc(-c3ccccc3)n(-c3ccccc3C)n2)c1`: 76% (inactive).
With `CCCC(=O)N1CCCC(c2nc(-c3cccs3)no2)C1` (configuration not stated), the survival is 107% (inactive).
The figure for `CCOC(=O)c1ccc(N2C(=O)c3n[nH]c(-c4ccco4)c3C2c2ccc(O)cc2)cc1` (configuration not stated) is 40% (inactive).
The same measure for `Nc1nc(N)nc(COc2ccccc2)n1`: 102% (inactive); for `CCC1SC(=S)N(CC(=O)O)C1=O` (configuration not stated): 100% (inactive); for `CCOC(=O)c1cc2c(=O)n3ccccc3nc2n(Cc2ccco2)c1=NC(=O)c1ccc(C)c(C)c1`: 34% (active).
Take `COc1ccccc1CNc1ncnc2c1c(-c1ccccc1)cn2-c1ccc(Br)cc1`: the survival was 80% (inactive).
Turning to `O=C(CCn1c(=O)c2cccn2c2cccnc21)N1CCN(c2ccc(F)cc2)CC1`, the survival is 88% (inactive).
The figure for `O=C(Cn1c(SCC(=O)Nc2ccc(F)cc2)nc2ccccc21)NCc1ccc(F)cc1` is 91% (inactive); for `CCOC(=O)c1ccc(NC(=O)Cn2cc(C(=O)c3cccs3)c3ccccc32)cc1` it is 62% (inactive); for `Cc1cccc(-c2cc(NC(=O)c3ccccc3C)n(-c3ccccc3)n2)c1` it is 80% (inactive).
The same measure for `O=C(CCC1N=C2c3ccccc3N=C(SCc3ccc(Cl)cc3)N2C1=O)N1CCN(c2ccccc2)CC1` (configuration not stated): 91% (inactive); for `Cc1cccc2cc(CN(C(=O)c3ccco3)C3CCCC3)c(=O)[nH]c12`: 51% (inactive); for `Cc1ccc2c(c1)c(=O)c1ccccc1n2CCCC(=O)Nc1ccc(C)c(C)c1`: 43% (active).
`O=C(NCc1ccc(F)cc1)C1CCCCN1S(=O)(=O)c1ccc(F)cc1` (configuration not stated): the survival was 32% (active).
The same measure for `CNC(=O)C(=O)NCC(c1ccc2c(c1)OCO2)N1CCOCC1` (configuration not stated): 89% (inactive); for `CC(C)(C)C(=O)NCCc1nc2ccccc2n1CCCCOc1ccc(Cl)cc1`: 18% (active); for `COc1ccc(S(=O)(=O)N2CCN(C)CC2)c(Cl)c1Cl`: 75% (inactive).
The same measure for `CC(C(=O)Nc1ccccc1C(F)(F)F)n1nnc2sc3c(c2c1=O)CCCC3` (configuration not stated): 81% (inactive).
Consider `Cc1ccc(-n2c3c(cc(C(=O)Nc4ccccc4C(N)=O)c2=O)C(=O)CC(C)(C)C3)cc1`, for which the survival is 49% (inactive).
The figure for `CCc1nc2c(cnn2-c2ccccc2)c(=O)n1-c1ccc(Br)cc1` is 86% (inactive); for `Cc1cccc(-c2nc3c4ccccc4nc(NCc4ccc(Cl)cc4)n3n2)c1` it is 44% (active); for `CCn1c2ccccc2c2cc(CN3CCN(Cc4ccccc4C)CC3)ccc21` it is -3% (active).
The figure for `Cc1ccc2c(c1)C(=O)OC(C(=O)Nc1ccc(C(=O)O)cc1)C2` (configuration not stated) is 65% (inactive).
The same measure for `O=C(Cn1cc(SCc2ccccc2F)c2ccccc21)N1CCCCC1`: 82% (inactive); for `Cc1ccc(-n2c(=O)c3c(c4cc(C)ccc4n3C)n(CC(=O)Nc3c(C)cccc3C)c2=O)cc1`: 123% (inactive); for `COc1ccc(-n2nc(C(=O)Nc3ccc(Br)cc3C)c3c4ccccc4n(C)c3c2=O)cc1`: 97% (inactive).
Take `COc1ccc(N(CC(=O)Nc2cc(Cl)ccc2C)S(=O)(=O)c2c(C)noc2C)cc1`: the survival is 51% (inactive).
The same measure for `COc1ccc(C(=O)Nc2nc3ccccc3n2CCOc2ccc(Cl)cc2)cc1`: -5% (active).
The same measure for `COc1ccccc1N1CCN(C(=O)c2cc(-c3ccc(C)c(F)c3)on2)CC1`: 66% (inactive); for `CCN1CCc2c(sc(NC(=O)CSc3ccccc3)c2-c2nc3ccccc3s2)C1`: -5% (active).
The figure for `COc1ccc(-c2nnc(SCC(=O)Nc3c(C)cccc3C)nc2-c2ccc(OC)cc2)cc1` is 92% (inactive).
Take `CCN1C(=O)C(O)(C(C)C(=O)c2ccccc2)c2ccccc21` (configuration not stated): the survival is 57% (inactive).
The figure for `COc1ccc(-n2nc3cc(C)c(NC(=O)c4ccc(C)cc4C)cc3n2)cc1Cl` is 83% (inactive).
On to `COc1cccc(CN(C(=O)COc2ccc(Cl)c(C)c2)C2CCS(=O)(=O)C2)c1` (configuration not stated), for which the survival is 71% (inactive).
